Experimental data taken from PubChem BioAssay (Tox21).
A number with no mark means an inactive call. Inconclusive results are not listed. A call without a number means that no potency is given here. Calls of active or inactive are those of the source. Unless noted, the call rests on the fitted dose curve.

Legend:
[1] = Nuclear factor erythroid 2-related factor 2/antioxidant responsive element (Nrf2/ARE) small molecule agonists: luciferase reporter gene qHTS assay in human keratinocytes (AID 1919969); further: nearly all actives have a fitted effect of over 35% in size; further: potency means the concentration at half of the fitted maximal effect
[2] = target: Gonadotropin-releasing hormone receptor (Homo sapiens) (UniProt P30968); test: Human gonadotropin-releasing hormone receptor (GnRHR) small molecule agonists, calcium flux assay in GnRHR-HEK293 cells (AID 1920063); further: nearly all actives have a fitted effect of over 35% in size
How it was run: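 We seeded human GnRHR-expressing HEK293 cells for 18 hours, loaded them with calcium dye for an hour at 37 C, added test compounds, and recorded fluorescence intensity kinetically for three minutes.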

[3] = target: KiSS-1 receptor (Homo sapiens) (UniProt Q969F8); test: Human kisspeptin (KISS1R) small molecule agonists, calcium flux assay in KISS1R-HEK293 cells (AID 1920064; active means well fitted activation curve with a large enough effect in the repeat runs)
How it was run: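 Kinetic calcium assay, 1 s sampling over 3 min at Ex/Em 480/540, in HEK293 cells engineered with human KISS1R; compounds delivered in DMSO after 1 h dye loading.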

[4] = G protein-coupled receptor (GPCR) small molecule agonists, calcium flux assay: HEK293 wild type cell line counter screen (AID 1920065)
How it was run: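 Calcium-sensitive dye, loaded 1 h at 37 C into cells cultured 18 h, reports compound-evoked calcium release as fluorescence (Ex/Em 480/540), measured over 3 min. Agonist mode; 15-point titrations, triplicate.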

[5] = p53 small molecule agonists, cell-based qHTS assay with human liver microsomes: qHTS cell viability counter screen (AID 1963579); further: nearly all actives have a fitted effect of over 45% in size
How it was run: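 p53RE-bla cells (4,000/well) were pre-incubated 5 h at 37 C, then given compounds in DMSO plus human liver microsomes (0.5 mg/mL final) and NADPH (0.5 mg/mL final) for 16 h at 37 C. Viability was read by CellTiter-Glo luminescence.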

[6] = p53 small molecule agonists, cell-based qHTS assay with rat liver microsomes: qHTS cell viability counter screen (AID 1963580); further: nearly all actives have a fitted effect of over 45% in size
How it was run: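 Intracellular ATP, by CellTiter-Glo luminescence, defines viability. HCT-116 p53RE-bla cells, 4,000 per well, were compound-treated in the presence of rat liver microsomes and NADPH for 16 h at 37 C.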

[7] = p53 small molecule agonists, cell-based qHTS assay: qHTS cell viability counter screen (AID 1963581); further: nearly all actives have a fitted effect of over 45% in size
How it was run: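 Following 5 h attachment, HCT-116 p53RE-bla cells took up compound for 16 h at 37 C; the reporter was read with B/G FRET substrate (2 h RT), and viability then via CellTiter-Glo ATP luminescence.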

[8] = target: 5-hydroxytryptamine receptor 2A (Homo sapiens) (UniProt P28223); test: 5-hydroxytryptamine receptor 2A (HTR2A) small molecule antagonists, cell-based qHTS assay (AID 1963586); further: nearly all actives have a fitted effect of over 45% in size
How it was run: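 Antagonist-mode intracellular calcium assay: DOI (4 nM) added after 5 min compound pre-incubation at room temperature to dye-loaded HTR2A-CHO cells. Fluorescence followed for 3 min, sampled every second.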

[9] = target: 5-hydroxytryptamine receptor 2A (Homo sapiens) (UniProt P28223); test: 5-hydroxytryptamine receptor 2A (HTR2A) small molecule agonists, cell-based qHTS assay (AID 1963587); further: nearly all actives have a fitted effect of over 30% in size
How it was run: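 Kinetic calcium-flux fluorescence (2 min, 1 sec intervals) after compound addition in agonist mode. HTR2A-CHO cells were cultured 18 h, then dye-loaded 1 h at 37 C.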

[10] = target: Muscarinic acetylcholine receptor M1 (Homo sapiens) (UniProt P11229); test: Cholinergic receptor muscarinic 1 (CHRM1) small molecule antagonists, cell-based qHTS assay (AID 1963588); further: nearly all actives have a fitted effect of over 40% in size
How it was run: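 CHRM1-CHO calcium-flux assay, antagonist mode. Cells were seeded 18 h, dye-loaded 1 h at 37 C and given compound for 5 min at RT, then acetylcholine was added at 50nM. FDSS fluorescence was read 3 min; 15 concentrations, three runs.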

[11] = target: Muscarinic acetylcholine receptor M1 (Homo sapiens) (UniProt P11229); test: Cholinergic receptor muscarinic 1 (CHRM1) small molecule agonists, cell-based qHTS assay (AID 1963589); further: nearly all actives have a fitted effect of over 35% in size
How it was run: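 Measures agonist-induced intracellular calcium rise. Stable human CHRM1 CHO line, 1 h dye load at 37 C, compounds from DMSO, kinetic fluorescence read.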

[12] = cAMP Responsive Elements (CRE) small molecule agonists, cell-based qHTS assay (AID 1963590)
How it was run: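 A CRE-responsive beta-lactamase reporter in HEK 293T cells was used. Treatment ran 3 h at 37 C; detection used LiveBLAzer B/G FRET substrate for 2 h at room temperature.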

[13] = cAMP Responsive Elements (CRE) small molecule antagonists, cell-based qHTS assay (AID 1963591; active means well fitted inhibition curve with a large enough effect in the signal ratio in the repeat runs, not every such curve was filed as active; the % refers to the signal ratio)
How it was run: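 HEK293T cells carrying a CRE-driven beta-lactamase reporter receive compound and NKH477 (0.25 uM final) for 3 h. Fluorescence from LiveBLAzer B/G FRET substrate is read after 2 h at room temperature.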

[14] = target: Beta-2 adrenergic receptor (Homo sapiens) (UniProt P07550); test: Adrenergic beta2 receptor (ADRB2) small molecule agonists, cell-based qHTS assay (AID 1963593);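 further: CHO cells stably overexpressing human ADRB2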
How it was run: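 CHO cells stably over-expressing ADRB2 were plated overnight at 37C, then dosed with compounds plus a stimulation mix containing 100uM IBMX and 25uM Ro-20-1724 for 0.5hr at room temperature. cAMP was measured by HTRF competition, 1hr.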

[15] = target: D(2) dopamine receptor (Homo sapiens) (UniProt P14416); test: Dopamine D2 receptor (DRD2) small molecule agonists, cell-based qHTS assay (AID 1963594); further: nearly all actives have a fitted effect of over 35% in size
How it was run: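 cAMP accumulation in DRD2-HEK293 cells measured by HTRF after 1 h detection; compounds added 10 min before NKH477 (200nM […]) forskolin-analogue stimulation, 30 min at room temperature, with Ro20-1724 present at 0.1 mM final.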

[16] = target: Beta-2 adrenergic receptor (Homo sapiens) (UniProt P07550); test: Adrenergic beta2 receptor (ADRB2) small molecule antagonists, cell-based qHTS assay (AID 1963592); further: series mostly up to about 92 µM; nearly all actives have a fitted effect of over 50% in size
How it was run: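 Cells (CHO, stable ADRB2 overexpression) incubated 18-20hr at 37C; compounds added from DMSO; agonist mix (1nM isoproterenol, 100uM IBMX, 25uM Ro-20-1724) added; 0.5hr RT; d2-cAMP and anti-cAMP-cryptate added; 1hr RT; 665/615 nm read.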

[17] = target: D(2) dopamine receptor (Homo sapiens) (UniProt P14416); test: Dopamine D2 receptor (DRD2) small molecule antagonists, cell-based qHTS assay (AID 1963595; active means well fitted inhibition curve with a large enough effect in the signal ratio in the repeat runs, with a control signal flat; the % refers to the signal ratio)
How it was run: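 HTRF cAMP read-out at 665 and 620 nm emission (340 nm excitation). Antagonist mode: compounds were tested against 12 nM quinpirole in DRD2-HEK293 cells, with 200 nM NKH477 raising cAMP and 0.1 mM Ro20-1724 blocking its breakdown.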

Chain of 5-hydroxytryptamine receptor 2A (Homo sapiens) (P28223 whole entry, looked up): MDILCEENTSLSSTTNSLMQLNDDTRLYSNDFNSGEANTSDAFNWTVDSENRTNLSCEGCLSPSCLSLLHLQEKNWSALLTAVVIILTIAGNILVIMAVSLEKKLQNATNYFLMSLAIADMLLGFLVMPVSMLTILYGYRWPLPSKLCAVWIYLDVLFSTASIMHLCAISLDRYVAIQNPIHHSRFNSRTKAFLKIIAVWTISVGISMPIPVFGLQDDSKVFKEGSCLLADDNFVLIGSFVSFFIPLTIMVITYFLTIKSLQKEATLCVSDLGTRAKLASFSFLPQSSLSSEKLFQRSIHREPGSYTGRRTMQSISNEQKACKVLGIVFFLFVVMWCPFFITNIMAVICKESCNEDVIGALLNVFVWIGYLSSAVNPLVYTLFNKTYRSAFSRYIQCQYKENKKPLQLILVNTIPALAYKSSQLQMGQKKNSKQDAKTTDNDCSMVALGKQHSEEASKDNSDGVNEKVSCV
Chain of KiSS-1 receptor (Homo sapiens) (Q969F8 whole entry, looked up): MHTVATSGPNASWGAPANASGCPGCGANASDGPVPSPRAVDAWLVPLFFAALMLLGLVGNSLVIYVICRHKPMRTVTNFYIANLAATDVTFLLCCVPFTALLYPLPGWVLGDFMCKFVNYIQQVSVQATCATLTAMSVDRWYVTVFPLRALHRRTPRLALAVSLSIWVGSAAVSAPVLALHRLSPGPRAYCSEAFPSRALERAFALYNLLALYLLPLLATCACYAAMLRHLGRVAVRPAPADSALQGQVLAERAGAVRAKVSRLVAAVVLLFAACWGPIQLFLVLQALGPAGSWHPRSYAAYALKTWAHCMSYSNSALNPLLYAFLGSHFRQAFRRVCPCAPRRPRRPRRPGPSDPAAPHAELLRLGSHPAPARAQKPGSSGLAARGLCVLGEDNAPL
Chain of Muscarinic acetylcholine receptor M1 (Homo sapiens) (P11229 whole entry, looked up): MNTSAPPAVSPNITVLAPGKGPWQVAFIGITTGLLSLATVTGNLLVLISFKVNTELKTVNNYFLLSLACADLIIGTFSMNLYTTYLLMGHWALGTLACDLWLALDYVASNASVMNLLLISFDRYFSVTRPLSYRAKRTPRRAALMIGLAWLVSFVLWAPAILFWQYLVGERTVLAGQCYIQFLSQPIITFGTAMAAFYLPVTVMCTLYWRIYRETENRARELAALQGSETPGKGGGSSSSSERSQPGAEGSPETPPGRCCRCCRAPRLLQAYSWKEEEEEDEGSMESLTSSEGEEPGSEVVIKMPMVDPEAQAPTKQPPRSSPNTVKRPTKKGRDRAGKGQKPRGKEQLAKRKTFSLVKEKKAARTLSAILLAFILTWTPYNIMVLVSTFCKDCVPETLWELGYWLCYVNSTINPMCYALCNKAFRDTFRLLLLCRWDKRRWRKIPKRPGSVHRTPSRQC
Chain of D(2) dopamine receptor (Homo sapiens) (P14416 whole entry, looked up): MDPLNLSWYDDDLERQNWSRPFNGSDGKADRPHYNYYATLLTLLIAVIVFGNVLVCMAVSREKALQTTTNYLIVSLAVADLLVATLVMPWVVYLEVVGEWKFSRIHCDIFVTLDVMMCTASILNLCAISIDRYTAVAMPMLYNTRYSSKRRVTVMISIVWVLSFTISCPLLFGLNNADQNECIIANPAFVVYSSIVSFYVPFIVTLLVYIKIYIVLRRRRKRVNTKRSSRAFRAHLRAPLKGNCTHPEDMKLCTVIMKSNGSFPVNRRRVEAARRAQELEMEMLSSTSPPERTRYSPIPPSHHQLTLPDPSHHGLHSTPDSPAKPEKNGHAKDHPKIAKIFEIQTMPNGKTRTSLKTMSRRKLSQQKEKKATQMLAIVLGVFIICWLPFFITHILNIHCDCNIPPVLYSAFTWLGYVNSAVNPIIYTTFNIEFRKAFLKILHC
Chain of Gonadotropin-releasing hormone receptor (Homo sapiens) (P30968 whole entry, looked up): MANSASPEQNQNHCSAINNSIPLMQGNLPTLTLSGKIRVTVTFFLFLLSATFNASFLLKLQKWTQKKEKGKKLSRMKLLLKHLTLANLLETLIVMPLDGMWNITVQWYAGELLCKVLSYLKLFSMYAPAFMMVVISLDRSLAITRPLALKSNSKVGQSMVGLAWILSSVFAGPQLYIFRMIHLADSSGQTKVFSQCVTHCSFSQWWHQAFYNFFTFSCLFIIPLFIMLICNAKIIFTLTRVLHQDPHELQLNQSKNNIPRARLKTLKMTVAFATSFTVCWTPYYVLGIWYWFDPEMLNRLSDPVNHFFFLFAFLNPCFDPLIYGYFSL
Chain of Beta-2 adrenergic receptor (Homo sapiens) (P07550 whole entry, looked up): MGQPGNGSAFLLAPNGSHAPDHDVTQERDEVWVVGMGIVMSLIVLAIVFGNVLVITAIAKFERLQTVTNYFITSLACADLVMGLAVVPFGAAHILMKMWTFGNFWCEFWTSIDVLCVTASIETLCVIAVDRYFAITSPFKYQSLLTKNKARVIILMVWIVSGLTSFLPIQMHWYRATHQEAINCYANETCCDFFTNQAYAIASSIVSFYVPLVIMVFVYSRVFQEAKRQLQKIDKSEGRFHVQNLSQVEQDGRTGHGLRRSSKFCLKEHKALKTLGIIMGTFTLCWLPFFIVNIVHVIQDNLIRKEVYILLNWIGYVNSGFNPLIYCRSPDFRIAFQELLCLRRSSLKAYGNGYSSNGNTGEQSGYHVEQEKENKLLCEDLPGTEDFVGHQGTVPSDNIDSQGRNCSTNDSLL

SMILES	Potency [1]	Potency [2]	Potency [3]	Potency [4]	Potency [5]	Potency [6]	Potency [7]	Potency [8]	Potency [9]	Potency [10]	Potency [11]	Potency [12]	Potency [13]	Potency [14]	Potency [15]	Potency [16]	Potency [17]
Cc1nc([N+](=O)[O-])cn1-c1ccc([N+](=O)[O-])cc1	inactive	inactive	inactive	inactive	inactive	inactive	inactive	inactive	inactive	inactive	inactive	inactive	inactive	inactive	inactive	–	–
CC(C)(CO)C(O)C(=O)NCCCO (stereo not given)	inactive	inactive	inactive	inactive	inactive	inactive	inactive	–	–	–	–	inactive	inactive	–	inactive	inactive	inactive
CC(C)N(c1ccccc1)C(C)C	inactive	inactive	inactive	inactive	inactive	inactive	–	inactive	inactive	inactive	–	–	inactive	–	inactive	inactive	inactive
CC(C)=CCOc1ccc(/C=C/C(=O)c2ccc(OCC=C(C)C)cc2OCC(=O)O)cc1	26.6 µM (active)	inactive	inactive	inactive	inactive	inactive	–	–	inactive	–	inactive	–	–	inactive	inactive	inactive	inactive
CCCCC(CC)COC(=O)c1ccccc1 (stereo not given)	inactive	inactive	inactive	inactive	inactive	inactive	inactive	inactive	inactive	inactive	inactive	inactive	–	–	inactive	inactive	inactive
CN(C)c1ccc(O)c2c1C[C@H]1C[C@H]3[C@H](N(C)C)C(=O)C(C(N)=O)=C(O)[C@@]3(O)C(=O)C1=C2O	inactive	inactive	inactive	inactive	inactive	inactive	inactive	inactive	inactive	inactive	inactive	–	inactive	–	inactive	inactive	–
CC[N+](CC)(CC(=O)Nc1c(C)cccc1C)Cc1ccccc1 (tested in a mixture with another compound)	inactive	inactive	inactive	inactive	inactive	inactive	inactive	inactive	inactive	inactive	inactive	inactive	inactive	–	–	–	inactive
CC(=O)OCC(=O)[C@@]12OC(C)(C)O[C@@H]1C[C@H]1[C@@H]3C[C@H](F)C4=CC(=O)C=C[C@]4(C)[C@@]3(F)[C@@H](O)C[C@@]12C	inactive	inactive	inactive	inactive	inactive	inactive	inactive	–	–	–	–	–	–	–	inactive	inactive	inactive
